From PubChem BioAssay (NCI)
This is part of a sample that, as a whole, favours compounds with a hit. Of some 83,000 tested, about 20% had one in any assay.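 48-hour exposure, single concentration, 96-well plates; percent growth endpoint where 0 means no net growth. Active: below 10.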 Unmarked numbers belong to inactive results. The source made the active and inactive calls.

Legend:
Test in all cases: NCI-60 one-dose screen, 48 h (100 = growth as untreated, 0 = no growth, -100 = all killed)
Conditions in all cases: 10 µM unless noted
[1] = system: SR leukemia
[2] = system: RPMI-8226 leukemia
[3] = system: OVCAR-8 ovarian
[4] = system: OVCAR-5 ovarian
[5] = system: OVCAR-4 ovarian
[6] = system: SK-OV-3 ovarian
[7] = system: IGROV1 ovarian
[8] = system: OVCAR-3 ovarian
[9] = system: HS 578T breast
[10] = system: NCI/ADR-RES ovarian
[11] = system: T-47D breast
[12] = system: BT-549 breast
[13] = system: MDA-MB-435 melanoma
[14] = system: SW-620 colon
[15] = system: MCF7 breast
[16] = system: HCC-2998 colon
[17] = system: KM12 colon
[18] = system: HCT-116 colon

Structure (SMILES)	growth [1]	growth [2]	growth [3]	growth [4]	growth [5]	growth [6]	growth [7]	growth [8]	growth [9]	growth [10]	growth [11]	growth [12]	growth [13]	growth [14]	growth [15]	growth [16]	growth [17]	growth [18]
CC(=C(c1ccc(OCCN2CCCCC2)cc1)c1ccc(OCCN2CCCCC2)cc1)c1ccc(Cl)cc1	-60.3% (active)	-61.7% (active)	-77.4% (active)	-92.5% (active)	-88.8% (active)	-91.1% (active)	-83% (active)	-91.4% (active)	-72.4% (active)	-90.8% (active)	-72.6% (active)	-87% (active)	-96.6% (active)	-84.8% (active)	-85.4% (active)	-93.4% (active)	-84.9% (active)	
Cc1ccc(C(=O)c2ccc(CC(=O)NN3C(=O)c4ccccc4C3=O)n2C)cc1	110%	100%	98.9%	93.7%	101%	109%	98.6%	107%	104%	99.1%	98.3%	110%	99.6%	99.3%	91.4%	104%	102%	
Clc1ccccc1-c1cnn2cc(-c3ccccc3)cnc12	59.9%	87.1%	78.9%	79.6%	76.1%	83.9%		90%	74.4%	83.7%	78.9%	83.1%	44.8%	76.9%	75.3%	85.9%	63.8%	69%
CN1C(=O)/C(=C/c2ccc(C(=O)Nc3ncc(Cc4cccc(Cl)c4)s3)cc2)SC1=S	85.2%	60.8%	64.1%	61.8%	52.9%	72.1%		69%	74.6%	56.9%	42.7%	57%	5.05% (active)	37.4%	46%	59.2%	33.5%	47.5%
O=C(/C=C/c1ccccc1)c1ccc(Nc2nc(Nc3ccc(F)cc3)nc(Nc3ccc(Cl)cc3)n2)cc1	78.2%	-9.92% (active)	58.4%	102%	90.8%	103%		80.2%	99.7%	76.7%	62.1%	101%	95.7%	90.4%	30.2%	70.8%	91.6%	49.6%
C=C1C(=O)O[C@H]2[C@H]1CC/C(COC(=O)/C=C\C(=O)NCc1ccc(Cn3c(=O)sn(CCCCC)c3=O)cc1)=C\CC[C@@]1(C)O[C@@H]21	59.7%	8.85% (active)	84.5%	89%	84.6%	111%		36%	98.2%	98.8%	71.7%	85.8%	60.6%	19.2%	36.6%	100%	98.8%	40.3%
CCOC(=O)c1c(C)nc2ccccc2c1/C=C/c1cccs1	68.6%	50.7%	74.8%	87.8%	40.4%	75.9%	72.1%	82.7%	98.9%		17.4%	77.4%	88.7%	91.9%	39.5%		77.8%	61.3%
C=C1C(=O)O[C@H]2[C@H]1CC/C(COC(=O)CSCSCC(=O)OC/C1=C/CC[C@@]3(C)O[C@H]3[C@H]3OC(=O)C(=C)[C@@H]3CC1)=C\CC[C@@]1(C)O[C@@H]21	-16.4% (active)	-31.2% (active)	5.96% (active)	30.1%	50.5%	104%		-21.4% (active)	23.1%	62.4%	20.9%	-5.92% (active)	26.6%	-9.08% (active)	16.7%	16.5%	35.1%	-24% (active)
COc1ccc2c(c1)c(-c1nc(-c3c[nH]c4ncccc34)cs1)cn2CCO	37.8%	39.9%	56.2%	68.2%	42.1%	30%		78.7%	33.5%	76%	23.4%	41.7%	66.5%	63.1%	20.1%	58.9%	20.7%	
COc1ccc(C(=S)N2CCN(c3ccc(Cl)cc3)CC2)cc1	90.5%	94%	98.2%	93.8%	102%	98.5%		114%	105%	97.6%	88.1%	95.4%	120%	106%	94%	105%	101%	96%
COc1cc(/C=N/Nc2ccc(Br)cc2)cc(OC)c1OC	68.8%	58.4%	54.8%	68.4%	51%	85.2%		63.3%	80%		30.8%	95.1%	39.5%	46.8%	51%	45.7%	16.3%	60.8%
Cc1cc2c(cc1C)N(C(=O)CCl)CC(=O)N2	-8.95% (active)	37.5%	61.6%	96.8%	60.6%	68.9%		6.17% (active)	72.9%	62.4%	15.6%	18.9%	54.9%	-48.2% (active)	19.6%	71.6%	60.2%	-10.9% (active)
CN(C)CCCC1(c2ccc(F)cc2)OCc2cc(-c3ccc4cc[nH]c4c3)ccc21 (centres undefined)	-2.82% (active)	36.7%	57.9%	84.4%	44.4%	90.2%		45.6%	54.6%	56.8%	75.8%	87.7%	14.7%	17.2%	-4.23% (active)	-61.6% (active)	0.464% (active)	-12.2% (active)
Fc1ccc2[nH]cc(-c3nc(-c4c[nH]c5ccncc45)cs3)c2c1	-6.91% (active)	-24.2% (active)	-41.5% (active)	24.3%	-0.149% (active)	63.1%		-74.3% (active)	-38.3% (active)	16.9%	-30.3% (active)	70%	-75.3% (active)	-63.5% (active)	-46.7% (active)	-74.3% (active)	-67.1% (active)	-85.6% (active)
N#CC1CCc2c(c(-c3ccc4nc(N)sc4c3)nc3ccc4[nH]ncc4c23)C1 (centres undefined)	9.04% (active)	43.4%	46.4%	65.5%	64.9%	33.7%		69.7%	30.9%	63.7%	94%	65.5%	-2.8% (active)	39.1%	21.7%		24.4%	25.6%
COc1cc(NC(=O)c2cncnc2Nc2ccc3c(ccn3Cc3ccccn3)c2)cc(OC)c1	12.9%	43.5%	65.8%	76.6%	78.4%	57.9%	45.4%	9.55% (active)	35.2%		45.3%	34.9%	-6.69% (active)	23.6%	31.2%		33.7%	18.2%
Cc1ccnc(Nc2ccc([N+](=O)[O-])c(NCCN3CCOCC3)n2)c1	9.97% (active)	26.1%	34.8%	99.1%	59.4%	62.1%		26.1%	38.3%	43.9%	83.9%	18.6%	-20.5% (active)	27.9%	21%	14.4%	5.83% (active)	-12.9% (active)
